From PubChem BioAssay
The source made the active and inactive calls.

Tests used:
[1] = test system: Plasmodium falciparum Sir2 (PF13_0152, Sir2A); assay: Plasmodium falciparum Sir2A binding compounds – biochemical, small-molecule microarray, 635 nm fluorescence, primary screen (AID 1098); settings: fluorescence 635 nm, higher = more signal;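 further: score merges spot fluorescence intensity with its signal-to-noise ratio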
[2] = probe aDKK1 binding to arrayed compounds – biochemical, biotinylated probe, 635/667 nm fluorescence, primary screen (AID 1099); settings: small-molecule microarray, higher = more signal;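 further: score merges 667nm spot fluorescence with signal to noise across triplicate slides; reference of the scale not given here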
[3] = probe aCHRDL2 binding to arrayed compounds – biochemical, biotinylated probe, 635/667 nm fluorescence, primary screen (AID 1100); settings: small-molecule microarray, higher = more signal
[4] = change in splice reporter luminescence, either direction, cell-based, HEK293, spliceosome inhibition project, primary screen (AID 1101); settings: HEK293 splicing luciferase reporter, 24 h, higher = more signal, called active from +8 up or from −8 down;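 further: HEK293 cells carrying a splicing-competent luciferase reporter gene; test concentration not given here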
[5] = target: Fibroblast growth factor 10 (Homo sapiens) (UniProt O15520); assay: compounds binding fibroblast growth factor 10 – biochemical, small-molecule microarray, 635 nm fluorescence, primary screen (AID 1102); settings: FGF10 binding, fluorescence 635 nm, higher = more signal
Chain of Fibroblast growth factor 10 (Homo sapiens) (O15520 whole entry, looked up): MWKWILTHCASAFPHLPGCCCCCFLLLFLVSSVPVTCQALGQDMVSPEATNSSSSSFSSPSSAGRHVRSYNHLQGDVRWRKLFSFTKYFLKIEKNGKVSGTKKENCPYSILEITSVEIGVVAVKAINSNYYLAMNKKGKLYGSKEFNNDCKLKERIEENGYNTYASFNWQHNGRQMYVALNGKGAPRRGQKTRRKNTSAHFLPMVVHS

[6] = test system: glycogen synthase kinase-3 (GSK3A per assay name; protocol says GSK3B); assay: compounds binding glycogen synthase kinase-3 – biochemical, small-molecule microarray, 635 nm fluorescence, GSK3A, primary screen (AID 1103); settings: fluorescence 635 nm, higher = more signal; further: the record names both GSK3A and GSK3B
[7] = target: Epidermal growth factor receptor (Homo sapiens) (UniProt P00533); assay: compounds binding epidermal growth factor receptor – biochemical, small-molecule microarray, 635 nm fluorescence, primary screen (AID 1104); settings: EGFR binding, higher = more signal;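 further: score merges 667 nm emission intensity with spot signal to noise over triplicate slides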
Chain of Epidermal growth factor receptor (Homo sapiens) (P00533 whole entry, looked up): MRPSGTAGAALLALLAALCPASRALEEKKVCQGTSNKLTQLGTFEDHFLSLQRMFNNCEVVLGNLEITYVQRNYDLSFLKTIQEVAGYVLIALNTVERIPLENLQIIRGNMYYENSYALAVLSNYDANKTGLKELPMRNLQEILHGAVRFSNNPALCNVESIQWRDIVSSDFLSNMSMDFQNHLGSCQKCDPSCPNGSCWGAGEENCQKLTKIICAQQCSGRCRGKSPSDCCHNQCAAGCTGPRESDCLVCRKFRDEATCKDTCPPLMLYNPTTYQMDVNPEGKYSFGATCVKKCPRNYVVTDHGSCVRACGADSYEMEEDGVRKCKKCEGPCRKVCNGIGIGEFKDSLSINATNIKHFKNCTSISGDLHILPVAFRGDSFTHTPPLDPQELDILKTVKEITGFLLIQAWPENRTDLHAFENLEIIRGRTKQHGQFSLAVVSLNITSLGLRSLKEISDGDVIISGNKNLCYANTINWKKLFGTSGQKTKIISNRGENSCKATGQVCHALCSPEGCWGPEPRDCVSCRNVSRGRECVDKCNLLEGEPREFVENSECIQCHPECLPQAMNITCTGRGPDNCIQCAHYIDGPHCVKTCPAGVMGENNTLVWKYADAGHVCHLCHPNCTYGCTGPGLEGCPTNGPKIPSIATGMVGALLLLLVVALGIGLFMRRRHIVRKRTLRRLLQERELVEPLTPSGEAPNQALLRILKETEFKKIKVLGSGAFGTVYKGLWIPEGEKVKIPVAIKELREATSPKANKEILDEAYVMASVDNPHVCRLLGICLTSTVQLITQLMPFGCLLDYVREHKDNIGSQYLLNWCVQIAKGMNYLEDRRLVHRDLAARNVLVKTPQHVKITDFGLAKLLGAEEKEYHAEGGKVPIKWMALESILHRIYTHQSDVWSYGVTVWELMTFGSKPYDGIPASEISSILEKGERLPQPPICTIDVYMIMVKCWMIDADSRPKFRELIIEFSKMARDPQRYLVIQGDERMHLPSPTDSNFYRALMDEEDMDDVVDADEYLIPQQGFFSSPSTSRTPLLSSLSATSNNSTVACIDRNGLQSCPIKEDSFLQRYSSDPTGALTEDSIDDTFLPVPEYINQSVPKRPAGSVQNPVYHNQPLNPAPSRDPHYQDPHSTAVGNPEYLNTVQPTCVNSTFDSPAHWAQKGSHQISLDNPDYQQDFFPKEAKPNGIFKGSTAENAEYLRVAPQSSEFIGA

[8] = target: Follistatin-related protein 3 (Homo sapiens) (UniProt O95633); assay: compounds binding follistatin-related protein 3 – biochemical, small-molecule microarray, 635 nm fluorescence, primary screen (AID 1105); settings: FSTL3 binding, higher = more signal;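 further: score merges emission near 667 nm and signal to noise per printed spot across three slides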
Chain of Follistatin-related protein 3 (Homo sapiens) (O95633 whole entry, looked up): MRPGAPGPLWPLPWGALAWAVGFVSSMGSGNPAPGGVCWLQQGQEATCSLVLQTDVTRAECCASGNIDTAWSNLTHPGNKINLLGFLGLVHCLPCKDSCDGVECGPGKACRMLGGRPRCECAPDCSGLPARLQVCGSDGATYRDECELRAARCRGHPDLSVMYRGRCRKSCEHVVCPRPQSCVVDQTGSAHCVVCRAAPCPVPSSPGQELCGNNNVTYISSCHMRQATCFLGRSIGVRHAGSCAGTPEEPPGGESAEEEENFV

[9] = target: Dickkopf-related protein 1 (Homo sapiens) (UniProt O94907); assay: small molecules binding DKK1 protein – biochemical, small-molecule microarray, 635 nm fluorescence scan, primary screen (AID 1106); settings: higher = more signal;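 further: score merges emission near 667 nm with signal to noise over three replicate slides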
Chain of Dickkopf-related protein 1 (Homo sapiens) (O94907 whole entry, looked up): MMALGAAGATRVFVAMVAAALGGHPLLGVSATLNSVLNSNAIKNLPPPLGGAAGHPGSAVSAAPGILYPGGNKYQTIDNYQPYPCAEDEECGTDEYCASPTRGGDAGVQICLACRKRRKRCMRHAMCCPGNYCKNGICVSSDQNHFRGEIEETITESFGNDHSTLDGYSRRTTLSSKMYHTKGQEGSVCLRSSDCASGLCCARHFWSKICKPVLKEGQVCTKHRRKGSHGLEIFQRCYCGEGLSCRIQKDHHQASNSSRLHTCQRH

[10] = test system: Inhibin beta A chain (activin A); assay: small molecules binding activin A – biochemical, small-molecule microarray, 635 nm fluorescence scan, primary screen (AID 1107); settings: INHBA, higher = more signal;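 further: mouse activin A protein probed at 4.33 µg/mL on printed slides; score merges bound-protein fluorescence near 667 nm with spot signal-to-noise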

| SMILES | composite z-score [1] | composite z-score [2] | composite z-score [3] | z-score [4] | composite z-score [5] | composite z-score [6] | composite z-score [7] | composite z-score [8] | composite z-score [9] | composite z-score [10] |
| --- | --- | --- | --- | --- | --- | --- | --- | --- | --- | --- |
| COC(=O)[C@@]1(Cc2ccc(F)cc2)[C@H]2c3cc(C(=O)N4CCCC4)n(Cc4ccc(C)c(F)c4F)c3C[C@H]2CN1C(=O)c1ccccc1 | 0.961 | 0.902 | 0.931 | -4.09 (inactive) | -0.291 | -0.931 | -0.499 | -1.07 | -0.453 | 1.42 |
| NC(=O)[C@H]1[C@@H]2C(=O)O[C@@H](c3ccccc3)[C@@H](c3ccccc3)N2[C@@H](c2ccc(OCCO)cc2)[C@]12C(=O)Nc1ccc(C#CCCO)cc12 | 0.912 | 0.313 | 0.485 | 0.728 (inactive) | 0.251 | 0.608 | 0.189 | 0.255 | 0.24 | 0.779 |
| C=CCNC(=O)[C@@H]1[C@H]2C(=O)O[C@H](c3ccccc3)[C@H](c3ccccc3)N2[C@H](c2ccc(O)cc2)[C@@]12C(=O)N(C(=O)OCCOC)c1ccc(C#CC3=CCCCC3)cc12 | 1.04 | -0.122 | -0.294 | -1.19 (inactive) | 0.965 | 1.29 | 0.714 | 1.09 | 0.53 | 0.492 |
| CCOC(=O)C[C@H]1[C@H](OC(=O)c2ccccc2-c2ccccc2)[C@@H](NC(=O)c2ccc3ccccc3c2)c2cc(OCCCO)ccc2N1C(=O)c1ccccc1 | 0.162 | -0.154 | -0.559 | -0.314 (inactive) | 0.792 | 0.601 | 0.505 | 0.741 | 0.427 | -0.124 |
| COC(=O)C1=CC(CCCO)=CC(c2cccs2)N(Cc2cccc(OC(F)(F)F)c2)C=C1C(=O)OC (stereo not given) | 0.0898 | 0.524 | 0.574 | 0.955 (inactive) | 0.67 | 1.09 | 0.179 | 0.989 | -0.149 | 1.09 |
| CCCCC(CC)C(O)C1C=CC2C(=O)N(C)C(=O)C2N1Nc1ccccc1 (stereo not given) | 0.579 | 0.559 | 0.0302 | 1.48 (inactive) | 0.304 | 0.598 | -0.248 | 0.192 | -0.0617 | 0.864 |
| COC(=O)[C@@H]1N=C(c2ccc(OCCCO)cc2)O[C@@H]1c1ccccc1 | 1.76 | 0.311 | 0.725 | -2.07 (inactive) | -1.4 | -1.33 | -0.665 | -1.22 | -1.71 | -0.0285 |
| CN(C)C(=O)[C@]1(Cc2ccccc2CN=[N+]=[N-])N=C(c2ccc(OCCCO)cc2)O[C@@H]1c1ccccc1 | 1.19 | 0.161 | 0.821 | -1.45 (inactive) | 0.647 | 0.497 | -0.19 | -0.202 | -0.147 | 1.29 |
| CCCCCN1CC=CC23O[C@@H]4/C=C\CCCOC(=O)C4[C@H]2C(=O)N(C(C)CO)[C@@H]3C1=O (stereo not given in full) | 2.01 | -0.339 | 0.525 | 0.1 (inactive) | -1.43 | -1 | -1.07 | -0.706 | -0.964 | -0.57 |
| CC(C)[Si]1(C(C)C)OCc2cc(C3CC3)nc(-c3ccc(Oc4ccccc4)cc3)c21 | -0.777 | 0.15 | 0.056 | -0.654 (inactive) | -0.382 | -0.964 | -0.233 | -0.816 | -0.604 | 0.228 |
| CCCC=C(CCC)[C@@H](NC(=O)C(C)(C)C)c1ccc(C(=O)OC)cc1 | -0.0973 | 1.13 | 1.06 | -0.58 (inactive) | -0.129 | -0.107 | -0.0375 | 0.11 | -0.58 | 0.757 |
| NC(=O)NCC#Cc1ccc2c(c1)[C@]1(C(=O)N2)[C@H](c2ccccc2OCCO)N2[C@H](c3ccccc3)[C@H](c3ccccc3)OC(=O)[C@H]2[C@@H]1C(=O)NC[C@H](O)c1ccccc1 | 0.342 | -0.224 | 0.699 | -1.14 (inactive) | -0.491 | -0.659 | -0.895 | -0.355 | -0.548 | 0.472 |
| Cc1ccc(NN2C(C(O)c3c(F)cccc3Cl)C=CC3C(=O)N(C4CCCCC4)C(=O)C32)cc1 (stereo not given) | 0.338 | 0.827 | 1.07 | -1.19 (inactive) | 0.425 | 1.3 | -0.184 | 0.716 | -0.258 | 1.32 |
| CCCC[C@@H](O)C1=C(COC)C[C@H]2C(=O)N(C)C(=O)[C@H]2[C@H]1CO | 0.0237 | -0.491 | -0.532 | -0.857 (inactive) | 0.0965 | -0.0596 | -0.0915 | 0.344 | 0.339 | 0.581 |
| CCCCC(CC)C(O)C1C=CC2C(=O)N(c3ccccc3)C(=O)C2N1Nc1ccc(C#N)cc1 (stereo not given) | 0.976 | 1.33 | 0.813 | 0.037 (inactive) | 1.11 | 1.32 | 0.217 | 1.28 | 0.0492 | 0.783 |
| CS(=O)(=O)CCOC(=O)C1=CC(CCCO)=CC(c2ccc(CN3CCCC3)cc2)N(Cc2sc3ccccc3c2Cl)C=C1C(=O)OCCS(C)(=O)=O (stereo not given) | 1.37 | 0.518 | -0.0725 | 0.576 (inactive) | 1.34 | 1.33 | 0.558 | 1 | 0.858 | 1.34 |
| O=C1C2C=CC(C(O)c3cccc(O)c3)N(Nc3ccc([N+](=O)[O-])cc3)C2C(=O)N1c1ccccc1 (stereo not given) | 0.367 | 0.158 | 0.451 | 0.663 (inactive) | 1.07 | 0.672 | 0.254 | 0.444 | 0.239 | 0.199 |

| SMILES | composite z-score [1] | composite z-score [2] | composite z-score [3] | z-score [4] | composite z-score [5] | composite z-score [6] | composite z-score [7] | composite z-score [8] | composite z-score [9] | composite z-score [10] |
| --- | --- | --- | --- | --- | --- | --- | --- | --- | --- | --- |
| COCC(=C=CC[C@H](O)c1ccc(OCCO)cc1)CCO | 1.09 | 0.0019 | 0.273 | -0.51 (inactive) | 0.4 | 0.42 | -0.211 | 0.593 | 0.0604 | 1.43 |
| Cc1ccccc1C(O)C1C=CC2C(=O)NC(=O)C2N1Nc1ccccn1 (stereo not given) | 0.105 | 0.145 | 0.397 | 1.55 (inactive) | -0.209 | 0.0301 | 0.262 | 0.056 | 0.144 | 0.605 |
| O=C(O)[C@@H]1C[C@@H]2C(=O)N3CCC[C@H]3C(=O)N2[C@@H]1c1ccc(O)cc1 | 1.51 | 0.857 | 0.11 | -2.2 (inactive) | 0.196 | 0.762 | 0.426 | 0.987 | 0.975 | 0.852 |
| C=C(/C(=C/C[C@H](OC(C)=O)c1ccc(CO)o1)c1cnc2ccccc2c1)C(C)C | 1.1 | -0.151 | -0.483 | 0.652 (inactive) | 1.44 | 1.21 | 0.845 | 1.58 | 0.643 | 1.52 |
| COCCOC(=O)N1C(=O)[C@@]2(c3ccccc31)[C@H](c1ccc(O)cc1)N1[C@H](c3ccccc3)[C@H](c3ccccc3)OC(=O)[C@H]1[C@@H]2C(=O)N1CCN(c2ncccn2)CC1 | 1.45 | 0.0484 | 0.419 | -0.225 (inactive) | 1.04 | 1.11 | 0.194 | 0.466 | 0.259 | 0.922 |
| COc1ccc(CCNC(=O)[C@@]2(Sc3ccc(C)cc3)CC(=O)N(Cc3ccccc3C(F)(F)F)[C@@H]2c2ccc(CO)cc2I)cc1 | 1.09 | -0.0552 | 1.08 | -1.14 (inactive) | -1.06 | -0.404 | -1.24 | -1.64 | -1.14 | 0.67 |
| COc1cc(NN2C(C(O)c3cc(OC)c(OC)c(OC)c3)C=CC3C(=O)N(C)C(=O)C32)cc(OC)c1OC (stereo not given) | 1.03 | 0.171 | 0.318 | 0.255 (inactive) | 0.691 | 0.984 | 0.347 | 0.34 | -0.289 | 0.93 |
| C=C[C@H](C)[C@H](OC(=O)Nc1ccc(SC)cc1)c1ccc(OCCO)cc1 | 1.12 | 0.157 | 0.916 | -3.34 (inactive) | 0.515 | 0.394 | 0.183 | 0.42 | 0.148 | 0.081 |
| O=C(C1N=C(c2ccc(OCCCO)cc2)N(c2ccccc2)O1)N1CCCCC1 (stereo not given) | 0.984 | 0.88 | 0.0556 | -0.577 (inactive) | 0.648 | 1.22 | -0.0036 | 0.181 | 0.291 | 0.088 |
| CCCCNC(=O)c1ccc(C#CC(C)(C)C)c(OC(C)=O)c1 | 0.311 | -0.369 | -0.675 | -1.11 (inactive) | 1.11 | 1.04 | 0.841 | 1.44 | 0.689 | 1.12 |
| C=C[C@@H](CO)N(Cc1ccc(OC)cc1)S(=O)(=O)c1ccc(Br)cc1 | -0.36 | 0.188 | 0.681 | -1.21 (inactive) | 0.0174 | 0.239 | -0.142 | -0.0506 | -0.0478 | 0.0176 |
| C=CCC(OC(C)=O)[C@@H]1[C@@H](N(Cc2ccc(-c3cccc(C(F)(F)F)c3)o2)C(=O)Cc2ccc(OC)cc2)c2cc(OCCCO)ccc2N1C(=O)c1ccc(-c2ccccc2)cc1 (stereo not given in full) | -0.318 | -0.0755 | 0.541 | -1.13 (inactive) | -0.165 | -0.522 | -0.577 | -0.119 | -0.434 | 1.39 |
| C=CCN1Cc2ccccc2[C@@H]2OC(c3ccc(OCCCO)cc3)=N[C@]2(CC=C)C1=O | 1.5 | 2.15 | 1.07 | -1.25 (inactive) | 0.862 | 1.22 | 0.724 | 1.48 | 1.33 | 1.68 |
| CCCCC=C[C@@H](NC(=O)OCc1ccccc1Cl)c1ccccc1 | 0.732 | 1.53 | 1.09 | 0.233 (inactive) | 0.431 | 1.29 | 0.566 | 1.19 | -0.193 | 0.709 |
| N#Cc1ccc(NN2C(C(O)c3ccc(Br)cc3)C=CC3C(=O)N(c4ccccc4)C(=O)C32)cc1 (stereo not given) | 1.17 | 0.96 | 0.905 | -0.699 (inactive) | 0.65 | 0.648 | 0.297 | 0.743 | 0.316 | -0.374 |
| COc1cc(NN2C(C(O)c3ccc(N(C)C)cc3)C=CC3C(=O)N(c4ccccc4)C(=O)C32)cc(OC)c1OC (stereo not given) | 0.101 | 1.16 | 1.13 | -0.859 (inactive) | 0.513 | 0.765 | -0.038 | 0.455 | -0.335 | 1.67 |
| COc1cccc(C)c1NC(=O)O[C@H]1[C@H](OC(=O)Nc2ccc3c(c2)OCO3)[C@@H](OC(=O)Nc2ccc3c(c2)OCO3)[C@@H](OC)O[C@@H]1CO | 0.264 | 0.18 | 0.232 | -0.23 (inactive) | 1.46 | 1.35 | 0.603 | 1.44 | 0.708 | 0.724 |
